The full data set covers some 7,900 targets. This sample favours those with a hit. About 0.6% of all pairs of compound and target were hits.
Tests used:
Test in all cases: log2 fold change, soluble protein after heating vs DMSO (PISA); higher = thermal stabilisation; K562 cells, 10 uM, 30 min; active = over 0.2 and 3.5 SD of the protein, either way, in both replicates (recomputed)
[1] = compound: CC[C@@H]1C(=O)N(C)c2cnc(Nc3ccc(C(=O)NC4CCN(C)CC4)cc3OC)nc2N1C1CCCC1
Summary of the method: (§1)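 K562 cells at 2×10^6 cells/mL were treated with 10 μM compound for 30 min. Aliquots were heated for 3 min across 48°C-58°C, pooled, and extracted in PBS with 0.5% NP-40 at 4°C; soluble protein was the supernatant after 21,000xg for 90 min. Soluble protein was quantified by TMTpro 16plex LC-MS/MS with channel sums equalised, and reported as log2 fold change in thermal stability against DMSO controls, with values from duplicates.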

[2] = compound: CC[C@@H]1C(=O)N(C)c2cnc(Nc3ccc(C(=O)N[C@H]4CC[C@H](N5CCN(CC6CC6)CC5)CC4)cc3OC)nc2N1C(C)C [volasertib]
Summary of the method: as §1

[3] = compound: CC[C@H](C)N1C=C(C2=C(C=C(C=C21)C3=CN=C(C=C3)N4CCNCC4)C(=O)NCC5=C(C=C(NC5=O)C)C)C
Summary of the method: as §1

[4] = compound: CC[C@H](C)[C@@H](C(=O)N[C@@H]([C@@H](C)O)C(=O)N[C@@H](CC(C)C)C(=O)[C@]1(CO1)C)NC(=O)[C@H]([C@@H](C)CC)N(C)C(=O)C [epoxomicin]
Summary of the method: as §1

[5] = compound: CCn1c(C(=O)N(C2CC2)C2CC2)cc2c3c(ncn3C)c(Nc3cc(C)n(C)n3)nc21
Summary of the method: as §1

[6] = compound: CCn1cc(-c2ccnc3[nH]c(-c4cccc(CN(C)C)c4)cc23)c(-c2ccc(NC(=O)N(C)C)cc2)n1
Summary of the method: as §1

[7] = compound: CN(C)CC(=O)Nc1ccc2[nH]c(=O)c3ccccc3c2c1
Summary of the method: as §1

[8] = compound: CN(CCOC1=CC=C(C=C1)C[C@H]2C(=O)NC(=O)S2)C3=CC=CC=N3 (racemic) [rosiglitazone]
Summary of the method: as §1

[9] = compound: CN1C2=C(C3=C1C(=O)N(N=C3)CC4=CC(=CC=C4)N)SC(=C2)S(=O)C
Summary of the method: as §1

[10] = compound: CN1CCC(CNc2ccc3ncc(-c4cccc(OC(F)(F)F)c4)n3n2)CC1
Summary of the method: as §1

Measured: log2 fold change

SPG11 (UniProt Q96JI7)
inactive: [1] 0.155 | [2] -0.294 | [3] 0.017 | [4] -0.085 | [5] 0.019 | [6] 0.141 | [7] -0.216 | [8] -0.045 | [9] 0.367
active: [10] -1.24

TIMM44 (UniProt O43615)
inactive: [3] -0.004 | [4] 0.057 | [5] -0.006 | [6] -0.091 | [7] 0.012 | [8] 0.036 | [9] -0.056
active: [1] -0.412 | [2] -0.57 | [10] -0.886

TJP1 (UniProt Q07157)
UniProt Q07157, sequence (Q07157 whole entry, looked up): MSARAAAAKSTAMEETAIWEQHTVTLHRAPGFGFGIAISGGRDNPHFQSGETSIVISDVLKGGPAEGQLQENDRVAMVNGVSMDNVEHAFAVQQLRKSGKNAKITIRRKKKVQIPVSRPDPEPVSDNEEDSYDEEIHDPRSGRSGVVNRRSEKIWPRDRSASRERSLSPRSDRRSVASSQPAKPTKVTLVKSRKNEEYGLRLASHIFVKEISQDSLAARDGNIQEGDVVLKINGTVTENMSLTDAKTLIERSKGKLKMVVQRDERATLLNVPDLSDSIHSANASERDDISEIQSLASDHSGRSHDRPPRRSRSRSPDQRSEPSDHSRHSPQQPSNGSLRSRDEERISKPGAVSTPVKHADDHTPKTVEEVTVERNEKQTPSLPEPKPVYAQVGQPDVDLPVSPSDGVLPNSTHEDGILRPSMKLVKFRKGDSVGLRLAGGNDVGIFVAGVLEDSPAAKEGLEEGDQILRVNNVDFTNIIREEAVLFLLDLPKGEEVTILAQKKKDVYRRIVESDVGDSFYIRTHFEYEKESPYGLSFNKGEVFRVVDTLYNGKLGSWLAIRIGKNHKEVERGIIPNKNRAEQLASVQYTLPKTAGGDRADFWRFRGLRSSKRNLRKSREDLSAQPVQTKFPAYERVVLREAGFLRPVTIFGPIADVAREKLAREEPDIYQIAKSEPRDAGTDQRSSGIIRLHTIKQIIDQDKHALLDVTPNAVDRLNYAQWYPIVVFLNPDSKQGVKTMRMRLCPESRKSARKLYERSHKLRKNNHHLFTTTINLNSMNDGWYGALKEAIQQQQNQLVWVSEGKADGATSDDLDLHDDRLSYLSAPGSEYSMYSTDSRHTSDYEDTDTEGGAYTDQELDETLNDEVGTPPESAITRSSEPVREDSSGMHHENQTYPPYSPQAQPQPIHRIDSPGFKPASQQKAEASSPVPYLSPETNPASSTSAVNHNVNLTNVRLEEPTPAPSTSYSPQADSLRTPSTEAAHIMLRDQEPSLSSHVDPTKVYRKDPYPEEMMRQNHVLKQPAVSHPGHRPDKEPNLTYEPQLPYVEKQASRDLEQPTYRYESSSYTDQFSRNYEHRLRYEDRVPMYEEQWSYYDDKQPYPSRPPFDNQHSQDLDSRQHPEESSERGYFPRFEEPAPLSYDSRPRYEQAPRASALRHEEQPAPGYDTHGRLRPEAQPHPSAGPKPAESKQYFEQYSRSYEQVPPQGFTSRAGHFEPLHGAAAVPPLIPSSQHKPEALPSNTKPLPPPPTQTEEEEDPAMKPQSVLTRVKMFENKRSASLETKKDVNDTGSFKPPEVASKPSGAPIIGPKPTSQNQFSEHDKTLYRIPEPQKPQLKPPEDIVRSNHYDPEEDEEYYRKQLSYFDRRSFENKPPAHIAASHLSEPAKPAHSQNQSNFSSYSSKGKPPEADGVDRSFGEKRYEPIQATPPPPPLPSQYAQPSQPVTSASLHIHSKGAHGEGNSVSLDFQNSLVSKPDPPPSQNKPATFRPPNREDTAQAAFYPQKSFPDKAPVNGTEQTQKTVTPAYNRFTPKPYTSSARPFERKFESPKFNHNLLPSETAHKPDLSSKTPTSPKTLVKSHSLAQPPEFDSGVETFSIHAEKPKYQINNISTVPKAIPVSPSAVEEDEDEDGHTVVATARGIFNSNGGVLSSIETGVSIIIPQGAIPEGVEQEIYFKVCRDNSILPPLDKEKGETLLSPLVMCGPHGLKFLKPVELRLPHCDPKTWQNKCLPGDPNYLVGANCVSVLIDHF
inactive: [1] -0.023 | [2] -0.166 | [3] 0.022 | [4] 0.007 | [5] -0.023 | [6] -0.052 | [7] 0.012 | [8] 0.019 | [9] 0 | [10] -0.071

SNX6 (UniProt Q9UNH7)
inactive: [1] -0.142 | [2] -0.047 | [3] 0.117 | [4] 0.015 | [5] -0.141 | [6] -0.131 | [7] 0.005 | [8] 0.08 | [9] 0.016
active: [10] -0.77

SNW1 (UniProt Q13573)
inactive: [1] 0.094 | [2] 0.078 | [3] -0.052 | [4] -0.012 | [5] 0.03 | [6] 0.044 | [7] -0.027 | [8] -0.047 | [9] 0 | [10] 0.078

SMARCA5 (UniProt O60264)
inactive: [1] -0.242 | [2] -0.333 | [3] 0.045 | [4] 0.092 | [5] -0.088 | [6] -0.06 | [7] 0.053 | [8] -0.003 | [9] 0.121 | [10] 0.076

SRP72 (UniProt O76094)
inactive: [1] -0.093 | [2] -0.518 | [3] 0.119 | [4] 0.001 | [5] -0.104 | [6] -0.034 | [7] 0.03 | [8] 0.047 | [9] 0.119 | [10] -0.168

SPART (UniProt Q8N0X7)
active: [2] -0.224
inactive: [1] -0.031 | [3] -0.005 | [4] -0.123 | [5] -0.015 | [6] 0.014 | [7] 0.069 | [8] 0.04 | [9] -0.035 | [10] -0.052

SNX12 isoform 1 (UniProt Q9UMY4)
UniProt Q9UMY4, sequence (Q9UMY4 whole entry, looked up): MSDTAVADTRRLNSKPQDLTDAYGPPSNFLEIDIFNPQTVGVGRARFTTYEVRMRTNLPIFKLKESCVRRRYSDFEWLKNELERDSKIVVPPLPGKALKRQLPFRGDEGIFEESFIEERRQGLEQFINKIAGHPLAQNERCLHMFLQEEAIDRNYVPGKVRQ
active: [2] -0.252 | [10] -0.275
inactive: [1] -0.124 | [3] 0.069 | [4] 0.028 | [5] -0.068 | [6] 0.043 | [7] -0.012 | [8] 0.058 | [9] 0.045

SOAT1 (UniProt P35610)
UniProt P35610, sequence (P35610 whole entry, looked up): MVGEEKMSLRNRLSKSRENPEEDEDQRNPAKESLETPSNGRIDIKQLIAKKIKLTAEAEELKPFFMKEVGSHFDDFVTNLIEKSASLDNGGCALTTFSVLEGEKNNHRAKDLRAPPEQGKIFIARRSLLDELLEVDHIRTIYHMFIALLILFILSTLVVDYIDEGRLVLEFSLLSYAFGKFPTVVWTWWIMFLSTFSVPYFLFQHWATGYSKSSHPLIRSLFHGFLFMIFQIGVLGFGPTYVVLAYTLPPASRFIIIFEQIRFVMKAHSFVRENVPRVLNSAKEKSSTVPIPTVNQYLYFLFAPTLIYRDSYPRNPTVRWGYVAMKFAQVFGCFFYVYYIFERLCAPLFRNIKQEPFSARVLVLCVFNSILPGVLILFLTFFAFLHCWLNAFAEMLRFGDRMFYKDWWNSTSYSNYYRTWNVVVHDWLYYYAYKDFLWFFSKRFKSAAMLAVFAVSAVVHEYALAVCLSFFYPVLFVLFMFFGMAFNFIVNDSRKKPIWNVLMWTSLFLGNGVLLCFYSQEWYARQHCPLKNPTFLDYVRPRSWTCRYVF
inactive: [1] -0.017 | [2] 0.053 | [3] -0.094 | [4] 0.029 | [5] 0.009 | [6] 0.013 | [7] -0.04 | [8] -0.016 | [9] -0.051 | [10] -0.09

SNUPN (UniProt O95149)
active: [2] -0.296
inactive: [1] -0.133 | [3] 0.014 | [4] -0.013 | [5] 0.019 | [6] -0.076 | [7] 0.003 | [8] -0.001 | [9] -0.01 | [10] -0.004

SLC27A2 (UniProt O14975)
UniProt O14975, sequence (O14975 whole entry, looked up): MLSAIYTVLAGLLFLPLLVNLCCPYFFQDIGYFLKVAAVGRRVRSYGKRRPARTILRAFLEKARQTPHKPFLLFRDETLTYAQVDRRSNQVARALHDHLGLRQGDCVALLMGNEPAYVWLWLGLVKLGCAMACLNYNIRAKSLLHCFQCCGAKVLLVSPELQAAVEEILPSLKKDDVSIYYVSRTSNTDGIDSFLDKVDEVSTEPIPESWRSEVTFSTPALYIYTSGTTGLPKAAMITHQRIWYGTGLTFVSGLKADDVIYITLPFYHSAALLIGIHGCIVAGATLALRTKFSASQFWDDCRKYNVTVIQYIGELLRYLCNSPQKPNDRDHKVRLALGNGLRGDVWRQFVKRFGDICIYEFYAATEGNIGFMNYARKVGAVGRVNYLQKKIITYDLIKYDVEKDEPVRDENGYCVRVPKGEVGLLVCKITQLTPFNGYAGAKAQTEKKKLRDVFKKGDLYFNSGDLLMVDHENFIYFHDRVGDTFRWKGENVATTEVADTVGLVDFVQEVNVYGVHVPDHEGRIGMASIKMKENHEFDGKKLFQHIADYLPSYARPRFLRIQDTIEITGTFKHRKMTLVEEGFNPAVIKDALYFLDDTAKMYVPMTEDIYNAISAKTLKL
inactive: [1] -0.094 | [3] 0 | [4] -0.05 | [6] -0.064 | [7] 0.016 | [8] -0.032 | [9] -0.092
active: [2] -0.408 | [5] 0.277 | [10] 0.313

SRP68 (UniProt Q9UHB9)
UniProt Q9UHB9, sequence (Q9UHB9 whole entry, looked up): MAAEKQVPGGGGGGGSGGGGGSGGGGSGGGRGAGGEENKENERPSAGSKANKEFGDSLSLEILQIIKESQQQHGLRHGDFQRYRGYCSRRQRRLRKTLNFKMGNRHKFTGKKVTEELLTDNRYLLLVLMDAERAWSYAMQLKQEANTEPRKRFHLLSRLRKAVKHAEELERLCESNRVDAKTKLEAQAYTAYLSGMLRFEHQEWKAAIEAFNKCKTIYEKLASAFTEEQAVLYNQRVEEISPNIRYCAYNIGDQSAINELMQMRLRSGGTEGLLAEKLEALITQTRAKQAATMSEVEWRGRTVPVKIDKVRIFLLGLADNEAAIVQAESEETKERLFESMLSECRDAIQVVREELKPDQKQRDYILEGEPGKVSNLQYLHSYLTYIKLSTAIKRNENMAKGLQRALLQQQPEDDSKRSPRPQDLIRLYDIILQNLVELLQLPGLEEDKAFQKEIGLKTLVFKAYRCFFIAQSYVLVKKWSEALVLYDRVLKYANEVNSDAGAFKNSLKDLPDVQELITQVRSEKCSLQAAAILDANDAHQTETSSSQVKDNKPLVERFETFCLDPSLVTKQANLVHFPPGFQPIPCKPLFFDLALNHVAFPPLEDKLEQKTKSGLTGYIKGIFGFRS
active: [2] -0.487
inactive: [1] -0.077 | [3] 0.079 | [4] 0.094 | [5] -0.093 | [6] -0.024 | [7] 0.019 | [8] 0.048 | [9] 0.133 | [10] -0.18

STRN (UniProt O43815)
inactive: [1] -0.031 | [2] -0.031 | [3] 0.026 | [4] 0.046 | [5] 0.007 | [6] -0.046 | [7] 0.02 | [8] 0.003 | [9] -0.031 | [10] 0.073

SLC25A39 (UniProt Q9BZJ4)
active: [10] -0.82
inactive: [1] 0.029 | [2] -0.06 | [3] 0.087 | [4] 0.081 | [5] 0.096 | [6] -0.12 | [7] 0.06 | [8] -0.03 | [9] 0.012

ST3GAL2 (UniProt Q16842)
active: [2] -0.562 | [10] -0.474
inactive: [1] -0.28 | [3] -0.053 | [4] -0.053 | [5] -0.038 | [6] 0.062 | [7] 0.005 | [8] 0.011 | [9] -0.071

SUMO1 (UniProt P63165)
UniProt P63165, sequence (P63165 whole entry, looked up): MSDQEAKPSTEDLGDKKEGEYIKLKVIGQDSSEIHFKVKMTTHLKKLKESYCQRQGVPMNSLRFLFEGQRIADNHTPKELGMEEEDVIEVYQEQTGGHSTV
inactive: [1] 0.034 | [2] -0.035 | [3] -0.046 | [4] -0.011 | [5] 0.088 | [6] 0.015 | [7] 0.021 | [8] 0.002 | [9] 0.038 | [10] 0.007

SYF2 (UniProt O95926)
inactive: [1] 0.196 | [2] 0.174 | [3] -0.096 | [4] 0.129 | [5] -0.01 | [6] 0.068 | [7] -0.044 | [8] -0.017 | [9] 0.039 | [10] 0.187

SP100 isoform 4 (UniProt P23497)
inactive: [1] -0.021 | [2] -0.065 | [3] 0.012 | [4] -0.006 | [5] 0.023 | [6] 0.056 | [7] -0.045 | [8] -0.009 | [9] -0.059 | [10] -0.064

SSRP1 (UniProt Q08945)
active: [2] -0.412
inactive: [1] -0.121 | [3] 0.052 | [4] 0.02 | [5] -0.073 | [6] 0.007 | [7] 0.01 | [8] 0.052 | [9] -0.003 | [10] -0.067

SMAP (UniProt O00193)
inactive: [1] -0.024 | [2] 0.023 | [3] -0.043 | [4] 0.06 | [5] -0.02 | [6] 0.014 | [7] -0.011 | [8] -0.038 | [9] -0.088 | [10] -0.045

SUOX (UniProt P51687)
UniProt P51687, sequence (P51687 whole entry, looked up): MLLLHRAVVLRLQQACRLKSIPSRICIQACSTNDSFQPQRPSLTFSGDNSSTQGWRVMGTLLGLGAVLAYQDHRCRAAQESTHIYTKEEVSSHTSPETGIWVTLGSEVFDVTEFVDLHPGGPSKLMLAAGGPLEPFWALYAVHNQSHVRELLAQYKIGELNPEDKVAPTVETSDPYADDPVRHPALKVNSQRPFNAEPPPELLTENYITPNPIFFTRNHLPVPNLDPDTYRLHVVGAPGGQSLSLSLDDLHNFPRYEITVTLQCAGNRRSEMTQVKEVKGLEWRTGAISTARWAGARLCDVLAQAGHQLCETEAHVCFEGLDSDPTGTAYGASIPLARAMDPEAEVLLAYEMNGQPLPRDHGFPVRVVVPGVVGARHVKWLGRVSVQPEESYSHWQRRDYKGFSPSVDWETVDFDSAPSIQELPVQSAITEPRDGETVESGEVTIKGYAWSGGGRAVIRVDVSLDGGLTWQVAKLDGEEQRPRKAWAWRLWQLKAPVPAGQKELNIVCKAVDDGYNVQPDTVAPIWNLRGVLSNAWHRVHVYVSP
inactive: [1] 0.003 | [2] -0.04 | [3] -0.02 | [4] 0.013 | [5] 0.026 | [6] 0 | [7] 0.005 | [8] 0.012 | [9] -0.07
active: [10] -0.31

STAT6 (UniProt P42226)
inactive: [1] -0.196 | [3] -0.02 | [4] -0.074 | [5] -0.033 | [6] 0.1 | [7] 0.093 | [8] 0.038 | [9] 0.018 | [10] -0.11
active: [2] -0.594

TBC1D9B (UniProt Q66K14)
active: [1] -0.58 | [2] -0.348 | [10] -0.328
inactive: [3] 0.053 | [4] -0.073 | [5] -0.089 | [6] -0.141 | [7] 0.021 | [8] -0.102 | [9] 0.018

TIPRL (UniProt O75663)
UniProt O75663, sequence (O75663 whole entry, looked up): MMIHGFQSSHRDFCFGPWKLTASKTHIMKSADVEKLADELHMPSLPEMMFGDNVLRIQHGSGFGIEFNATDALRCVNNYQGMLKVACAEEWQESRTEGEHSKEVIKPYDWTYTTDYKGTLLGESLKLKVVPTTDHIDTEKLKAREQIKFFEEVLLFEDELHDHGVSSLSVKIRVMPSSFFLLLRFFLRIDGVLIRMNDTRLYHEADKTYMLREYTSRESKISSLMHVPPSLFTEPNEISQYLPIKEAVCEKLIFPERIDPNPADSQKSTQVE
active: [2] -0.23
inactive: [1] -0.061 | [3] 0.072 | [4] 0.025 | [5] -0.012 | [6] -0.057 | [7] 0.032 | [8] 0.085 | [9] 0.021 | [10] -0.214

TMBIM1 (UniProt Q969X1)
UniProt Q969X1, sequence (Q969X1 whole entry, looked up): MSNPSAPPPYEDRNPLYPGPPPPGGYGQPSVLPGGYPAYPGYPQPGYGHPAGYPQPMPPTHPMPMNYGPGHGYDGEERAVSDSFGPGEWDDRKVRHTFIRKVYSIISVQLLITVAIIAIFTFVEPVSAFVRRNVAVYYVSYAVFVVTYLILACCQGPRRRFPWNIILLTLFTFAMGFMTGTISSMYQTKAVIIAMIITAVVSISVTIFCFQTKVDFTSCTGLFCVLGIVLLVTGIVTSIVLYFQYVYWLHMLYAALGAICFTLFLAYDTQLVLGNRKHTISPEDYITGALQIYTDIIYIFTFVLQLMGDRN
inactive: [1] 0.086 | [2] 0.002 | [3] -0.014 | [4] -0.033 | [5] 0.034 | [6] 0.044 | [7] 0.029 | [8] -0.013 | [9] -0.035 | [10] -0.03

SQSTM1 (UniProt Q13501)
inactive: [1] -0.09 | [2] -0.204 | [3] 0.021 | [4] -0.056 | [5] 0.041 | [6] -0.112 | [7] 0.042 | [8] 0.012 | [9] 0.043 | [10] -0.022

SNRPD3 (UniProt P62318)
inactive: [1] 0.194 | [2] 0.134 | [3] -0.058 | [4] -0.037 | [5] 0.005 | [6] 0.058 | [7] -0.07 | [8] -0.047 | [9] 0.001 | [10] 0.198

TERF2IP (UniProt Q9NYB0)
inactive: [1] -0.038 | [2] -0.205 | [3] 0.001 | [4] 0.081 | [5] 0.02 | [6] 0.01 | [7] 0.045 | [8] 0.016 | [9] 0.026 | [10] -0.039

STEAP3 isoform 2 (UniProt Q658P3)
inactive: [1] 0.036 | [2] -0.013 | [3] -0.023 | [4] 0.01 | [5] 0.028 | [6] -0.084 | [7] 0.002 | [8] 0.021 | [9] 0.041 | [10] -0.096

Source: the supplement of paper PMC10849652
